From PubChem BioAssay
This excerpt belongs to a sample that is enriched for hits.
Dicer inh: inhibitors of Dicer pre-microRNA processing, primary screen, biochemical, cat-ELCCA, chemiluminescence; cat-ELCCA pre-miR-21 Dicer processing; stronger effect = higher value; z-score at 25 µM; 6% of 47,000 active; AID 1347074, 2019; in the data active = z-score above about 3, passing the limit was not always enough;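 note: plate controls were vehicle for no effect and no enzyme for full effect; higher signal means more uncleaved substrate so more Dicer inhibition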
The depositor's hits bear a star.

SMILES	Dicer inh
O=c1nc(-c2ccc(Cl)cc2)oc2ccccc12	0.94
CCc1ccc(NCN2C(=O)c3ccccc3C2=O)cc1	2.66
O=S(=O)(NCCc1ccccn1)c1ccc(-c2ccno2)s1	-0.74
O=S1(=O)CC(O)C(NCc2ccccc2)C1 (stereo not given)	0.21
NS(=O)(=O)c1ccc(CCNS(=O)(=O)c2ccc(Cl)cc2)cc1	3.36*
O=C(O)CNC(=O)c1ccc(Br)cc1	0.52
C=CCSc1n[nH]c(=O)n1C1CCCCC1	-1.05
Cc1nc(=O)c(-c2ccccc2)c(C)n1CCc1c[nH]c2ccccc12	-1.14
COc1ccc(C2CC(=O)Nc3nc(N)[nH]c(=O)c32)cc1OC (stereo not given)	-1.19
Cc1ccc2nc(-c3ccc(C)c(NC(=O)c4ccc([N+](=O)[O-])o4)c3)oc2c1	4.11*
Cc1onc(-c2c(Cl)cccc2Cl)c1NC(=O)NC(C)C	0.43
Cc1c(-c2ccn[nH]2)nnn1-c1cc(Cl)ccc1Cl	-0.5
COc1ccccc1C1N(c2ccccc2)OC(=O)N1c1ccccc1 (stereo not given)	0.2
Cc1ccnc(Nc2nc(-c3c(C)nc4cc(C)ccn34)cs2)c1	5.6*
CCOC(=O)C(=CNc1ccc(F)c(C#N)c1)C(=O)OCC	3.42*
S=c1[nH]cc(-c2ccc(Br)cc2)[nH]1	-1.71
C/C(=N\NC1=NCCN1Cc1ccccc1)c1ccc(C)cc1	0.19
CC(c1ccccc1)N1CNc2c(c(=O)n(C)c(=O)n2C)C1 (stereo not given)	0.51
CCOC(=O)CC(=O)CSc1nc(N)c2c3c(sc2n1)CCC3	-0.06
COC(=O)C1=C(C(=O)OC)SC(=C2C(=S)C(C)(C)Nc3ccc(OC)cc32)S1	-0.25
N#Cc1ccc(C#CCOC(=O)Nc2ccccc2)cc1	-7.99
CCOC(=O)CSc1nnc(-c2ccccc2)c(=O)n1-c1ccccc1	-3.41
O=C1CCC2C(=O)N(CC(=O)N3CCCC3)C(=O)C2C1 (stereo not given)	-0.13
COc1ccc(C2Nc3ccccc3-c3cc(C)nn32)cc1O (stereo not given)	3.63*
CCOCCOC(=O)C1=C(C)NC2=C(C(=O)CCC2)C1c1ccc(C(=O)OC)cc1 (stereo not given)	4.84*
SMILES	Dicer inh
CCN(CC)C(=O)Nc1c(-c2c(Cl)cccc2Cl)noc1C	1.59
Cc1cc2nnc(-c3ccccc3Cl)n2[nH]1	-0.33
C/C(=N\OCc1c(F)cccc1Cl)c1ccc(F)c(F)c1	-0.41
c1ccc(C2Oc3ccccc3C3CC(c4cccs4)=NN32)nc1 (stereo not given)	1.46
CC(C)(C)OC(=O)NC1CCN(Cc2c(F)cccc2Cl)CC1	-1.6
COc1cccc(C(=O)OCC(=O)c2ccc(Br)cc2)c1	5.86*
Cc1ccc(O)c(C2=NN3C(C2)c2ccccc2OC3c2ccsc2)c1 (stereo not given)	2.89
COc1ccc2sc(C(=O)O)c(Br)c2c1	4.33*
CC1CCC2C(=O)N(c3ccc(Cl)cc3)C(=O)C2C1 (stereo not given)	-1.53
Cc1[nH]c2ccccc2c1C1(O)C(=O)N(Cc2ccc(Cl)cc2)c2ccccc21 (stereo not given)	1.52
CC(C)(CO)NC(=O)c1c(F)cccc1Cl	2.69
Cc1nc(N(C)C)c(C#N)c(C)c1[N+](=O)[O-]	-0.48
CSc1nnc2c(n1)OC(C1CC=C(C)CC1)Nc1ccccc1-2 (stereo not given)	3.21*
CCC(C)NC(=O)CN1C(=O)c2ccccc2S1(=O)=O (stereo not given)	0.07
Cc1c(NC(=O)CN(c2ccccc2Br)S(C)(=O)=O)c(=O)n(-c2ccccc2)n1C	2.47
CS(=O)(=O)N(c1cccc(C#N)c1)S(C)(=O)=O	0.42
COc1ccc(C2CC(=O)C3=C(C2)Nc2ccccc2NC3c2cccc(F)c2)cc1 (stereo not given)	1.88
CN(C)C(=O)C12CCC(C)(C(=O)C1)C2(C)C (stereo not given)	3.14*
CCCSc1nnc2c3ccccc3n(CC)c2n1	1.1
COc1ccc(/C(O)=C2/C(=O)C(=O)N(CC3CCCO3)C23C(=O)N(C)c2ccccc23)cc1C (stereo not given)	2.19
O=C1CC(c2ccccc2)Sc2nc(-c3cccc4ccccc34)nn21 (stereo not given)	0.94
O=S(=O)(c1ccc2c(c1)Cc1cc(S(=O)(=O)N3CCCCC3)ccc1-2)N1CCCCC1	-0.07
CSc1ccc(C2C(C(=O)OCCOc3ccccc3)=C(C)NC3=C2C(=O)CC(C)(C)C3)cc1 (stereo not given)	2.94
O=C(NC(=O)c1c(Cl)cccc1Cl)Oc1c(Cl)cccc1Cl	-0.76
C=CCOc1ccc(/C(O)=C2/C(=O)C(=O)N(CCCN(C)C)C23C(=O)N(C)c2ccccc23)cc1C (stereo not given)	2.49
COc1ccc(Nc2nc(N)nc(CN3CCCCC3)n2)cc1	-1.05
CCn1c[n+](CC(O)COc2ccccc2C)c2ccccc21 (stereo not given)	-1.81
CCN1C(=O)C2(/C(=C(/O)c3ccc(C)c(F)c3)C(=O)C(=O)N2CCN2CCOCC2)c2ccccc21 (stereo not given)	-1.38
c1ccc(-c2oc3ncn4nc(-c5cccnc5)nc4c3c2-c2ccccc2)cc1	0.36
CN=C1SC(CC(=O)O)C(=O)N1C (stereo not given)	20.3*
